The values below come from PubChem BioAssay (NCI).

Where “and” joins values, the source holds several entries; their conditions need not be identical. Equal entries are not always repeated. This is part of a sample that, as a whole, favours compounds with a hit. Of some 79,000 tested, about 15% had one in any assay. Some compounds were tested as several samples or in several runs, with calls that do not always agree. Calls of active or inactive are those of the source. Rule as the data show it: active = growth inhibition above about 70%; inactive = the rest. Where a SMILES comes first, the peptide text is derived from it.

Assay [1] is described as follows: NCI Yeast Anticancer Drug Screen. Data for the rad50 strain (AID 155).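 Also: 0% = growth of vehicle-only cultures of the same strain.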 Particulars: S. cerevisiae rad50 strain growth inhibition, stronger effect = higher value. A digest of the protocol: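 Vehicle-treated cultures provide the reference for the growth inhibition reported for compound-exposed, repair-deficient yeast.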
Assay [2] is described as follows: NCI Yeast Anticancer Drug Screen. Data for the mec2-1 strain (AID 157). Particulars: S. cerevisiae mec2-1 strain, stronger effect = higher value. A digest of the protocol: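 mec2-1 yeast strain, carrying an alteration in DNA damage repair or cell cycle control, was exposed to compounds; growth inhibition was measured relative to vehicle-treated controls.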
Assay [3] can be described thus: NCI Yeast Anticancer Drug Screen. Data for the sgs1 mgt1 strain (AID 161).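 Also: 0% = growth of cultures given vehicle only.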 To be noted: S. cerevisiae sgs1 mgt1 strain, stronger effect = higher value. The essentials:
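This yeast growth screen uses a strain with defined DNA-repair lesions; compound-treated growth is compared with vehicle-treated growth.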

The nature of assay [4]: NCI Yeast Anticancer Drug Screen. Data for the cln2 rad14 strain (AID 165).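 Also: 0% = growth equal to vehicle treated cultures.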 To be noted: S. cerevisiae cln2 rad14 strain, stronger effect = higher value. A digest of the protocol:
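Yeast carrying cln2 and rad14 alterations (cell cycle control and DNA damage repair) were exposed to compounds. Growth inhibition was measured against vehicle-treated controls.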

A short description of assay [5]: NCI Yeast Anticancer Drug Screen. Data for the mlh1 rad18 strain (AID 175). To be noted: S. cerevisiae mlh1 rad18 strain growth inhibition, stronger effect = higher value. A digest of the protocol:
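Growth inhibition of the yeast strain was measured after compound exposure and expressed relative to vehicle-treated controls. The strain carries defined defects in DNA damage repair.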

Assay [6] is described as follows: NCI Yeast Anticancer Drug Screen. Data for the bub3 strain (AID 167). To be noted: S. cerevisiae bub3 mutant strain, stronger effect = higher value. The essentials:
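Mutant yeast screening strain plus compound; vehicle-treated cultures serve as the 0% inhibition reference.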

Where [7] appears, read: at 5.0 µM (retest, dose inferred, filed as 0.5).
Setting [8] is: at 50.0 µM (retest, dose inferred, filed as 5.0).

Consider `COc1cccc(NC(=S)N2CCCCC2)c1`, for which the growth inhibition was -158% (inactive) in assay [1] (setting [7]); -160% (inactive) in assay [1] (setting [8]); 38.4% (inactive) in assay [1] (at 50.0 µM); -51% (inactive) in assay [2] (setting [7]); -58% (inactive) in assay [2] (setting [8]); -0.45% (inactive) in assay [2] (at 50.0 µM). In addition, the growth inhibition in assay [3] (setting [7]) was -69% (inactive); in assay [3] (setting [8]), -61% (inactive); in assay [3] (at 50.0 µM), -8.25% (inactive); in assay [4] (setting [7]), -69% (inactive); in assay [4] (setting [8]) it was -102% (inactive); in assay [4] (at 50.0 µM) it was -82.4% (inactive). For the same compound, the growth inhibition in assay [5] (setting [7]) was -132% (inactive); in assay [5] (setting [8]), -151% (inactive); in assay [5] (at 50.0 µM), 20.9% (inactive).

Turning to `C=CCNC(=O)c1ccccc1SC(C)=O`, the growth inhibition is 14% (inactive) in assay [1] (setting [7]); 99% (active) in assay [1] (setting [8]); 88.9% (active) in assay [1] (at 50.0 µM); 33% (inactive) in assay [2] (setting [7]); 99% (active) in assay [2] (setting [8]); 91.5% (active) in assay [2] (at 50.0 µM). The growth inhibition in assay [3] (setting [7]) was 20% (inactive); in assay [3] (setting [8]), 99% (active); in assay [3] (at 50.0 µM), 89% (active); in assay [4] (setting [7]), 23% (inactive); in assay [4] (setting [8]), 96% (active); in assay [4] (at 50.0 µM), 72% (active). The growth inhibition in assay [6] (setting [7]) was 52% (inactive); in assay [6] (setting [8]), 99% (active); in assay [6] (at 50.0 µM) it was 89.2% (active); in assay [5] (setting [7]), 18% (inactive); in assay [5] (setting [8]) it was 99% (active); in assay [5] (at 50.0 µM), 89.3% (active).

As to `CC(C)C(NC(=O)C(N)CCC(=O)O)C(=O)O` (stereo not drawn) (H-Glu-Val-OH; configuration not given here), the growth inhibition in assay [1] (setting [7]) was -3% (inactive); in assay [1] (setting [8]), 2% (inactive); in assay [1] (at 50.0 µM) it was 15.7% (inactive); in assay [3] (setting [7]), 0% (inactive); in assay [3] (setting [8]) it was 1% (inactive); in assay [3] (at 50.0 µM) it was -9.35% (inactive). The growth inhibition is 5% (inactive) in assay [4] (setting [7]); 7% (inactive) in assay [4] (setting [8]); 45% (inactive) in assay [4] (at 50.0 µM); -1% (inactive) in assay [6] (setting [7]); 0% (inactive) in assay [6] (setting [8]); -8.25% (inactive) in assay [6] (at 50.0 µM). The growth inhibition in assay [5] (setting [7]) is -3% (inactive); in assay [5] (setting [8]), 4% (inactive); in assay [5] (at 50.0 µM) it was 9.95% (inactive).

In the case of `CCN(CC)Cc1cc2[nH]c3c4ccc(Cl)cc4ncc3c2cc1OC` (tested in a mixture with another compound), the growth inhibition in assay [1] (setting [7]) is 3% (inactive); in assay [1] (setting [8]) it was 71% (active); in assay [1] (at 50.0 µM), 59.4% (inactive) and 65% (inactive); in assay [2] (setting [7]), 2% (inactive); in assay [2] (setting [8]), 58% (inactive); in assay [2] (at 50.0 µM) it was 38.8% (inactive) and 66% (inactive). Besides, the growth inhibition in assay [3] (setting [7]) is 0% (inactive); in assay [3] (setting [8]) it was 48% (inactive); in assay [3] (at 50.0 µM), 55.1% (inactive) and 74.2% (active); in assay [4] (setting [7]), -2% (inactive); in assay [4] (setting [8]), 47% (inactive); in assay [4] (at 50.0 µM) it was -1.65% (inactive) and 29.1% (inactive). Besides, the growth inhibition in assay [6] (setting [7]) was 4% (inactive); in assay [6] (setting [8]) it was 58% (inactive); in assay [6] (at 50.0 µM), 44.8% (inactive) and 48.6% (inactive); in assay [5] (setting [7]) it was 3% (inactive); in assay [5] (setting [8]), 74% (active); in assay [5] (at 50.0 µM), 64.3% (inactive) and 77.5% (active).

For `Cc1ccc(S(=O)(=O)SC/C=C\CSS(=O)(=O)c2ccc(C)cc2)cc1`, the growth inhibition in assay [1] (setting [7]) was 4% (inactive) and 51% (inactive); in assay [1] (setting [8]) it was 97% (active) and 95% (active); in assay [1] (at 50.0 µM) it was 93.3% (active) and 74.7% (active); in assay [2] (setting [7]) it was 14% (inactive) and -2% (inactive); in assay [2] (setting [8]), 97% (active); in assay [2] (at 50.0 µM), 97% (active) and 5.65% (inactive). For the same compound, the growth inhibition in assay [3] (setting [7]) was 12% (inactive) and 67% (inactive); in assay [3] (setting [8]) it was 95% (active) and 97% (active); in assay [3] (at 50.0 µM), 95.8% (active) and 76.7% (active); in assay [6] (setting [7]), 12% (inactive) and 17% (inactive); in assay [6] (setting [8]), 99% (active) and 98% (active); in assay [6] (at 50.0 µM) it was 96.5% (active) and -3.05% (inactive). The growth inhibition in assay [5] (setting [7]) is 2% (inactive) and 53% (inactive); in assay [5] (setting [8]), 98% (active) and 95% (active); in assay [5] (at 50.0 µM), 95.9% (active) and 41.2% (inactive).

As to `O=C(O)c1ccc(Nc2cnc3ccc(C(F)(F)F)cc3n2)cc1`, the growth inhibition in assay [1] (setting [7]) was 18% (inactive); in assay [1] (setting [8]) it was 16% (inactive); in assay [1] (at 50.0 µM) it was 60.9% (inactive); in assay [2] (setting [7]) it was 4% (inactive); in assay [2] (setting [8]) it was 12% (inactive); in assay [2] (at 50.0 µM), 41.2% (inactive). For the same compound, the growth inhibition is 10% (inactive) in assay [3] (setting [7]); 13% (inactive) in assay [3] (setting [8]); 18.2% (inactive) in assay [3] (at 50.0 µM); 5% (inactive) in assay [4] (setting [7]); 12% (inactive) in assay [4] (setting [8]); -0.05% (inactive) in assay [4] (at 50.0 µM). In addition, the growth inhibition is 16% (inactive) in assay [5] (setting [7]), 16% (inactive) in assay [5] (setting [8]) and 6.7% (inactive) in assay [5] (at 50.0 µM).

In the case of `COc1cc2c3c(c1)SCCC(=O)N3CCN2`, the growth inhibition is 17% (inactive) in assay [1] (setting [7]); 17% (inactive) in assay [1] (setting [8]); 71.7% (active) in assay [1] (at 50.0 µM); 4% (inactive) in assay [2] (setting [7]); 4% (inactive) in assay [2] (setting [8]); 81.2% (active) in assay [2] (at 50.0 µM). Besides, the growth inhibition was 15% (inactive) in assay [3] (setting [7]); 15% (inactive) in assay [3] (setting [8]); -22.6% (inactive) in assay [3] (at 50.0 µM); 0% (inactive) in assay [6] (setting [7]); 0% (inactive) in assay [6] (setting [8]); 73.3% (active) in assay [6] (at 50.0 µM). For the same compound, the growth inhibition in assay [5] (setting [7]) was 14% (inactive); in assay [5] (setting [8]), 14% (inactive); in assay [5] (at 50.0 µM) it was 45.7% (inactive).
